Data from PubChem BioAssay (Tox21).
Where “and” joins values, the source holds several entries; their conditions need not be identical. Equal entries are not always repeated. Records with an inconclusive call do not appear. Where a call stands in place of a potency, no number is given. More than one record can exist for a structure, and the calls need not agree. Calls of active or inactive are those of the source. Calls come from the whole dose curve; as a rule, active = well fitted activation curve with a large enough effect in the repeat runs; inconclusive = weak or mixed curves; inactive = flat fitted curve, though single readings scatter.

Assay: A CellTox Green Cytotoxicity Assay to monitor cytotoxicity in HepG2 cells - 8 hour (AID 1224890); note: nearly all actives have a fitted effect of over 45% in size
Settings: CellTox Green fluorescence; series mostly up to 76.8 µM
Text: National Center for Advancing Translational Sciences [NCATS]
NIH Chemical Genomics Center [NCGC]
U.S. Environmental Protection Agency [EPA]
National Institutes of Environmental Health Sciences [NIEHS]
National Toxicology Program [NTP]
Cell-based models are critical for drug discovery. Determining the natural cytotoxic effects resulting from test compounds is an essential research activity. A CellTox Green Cytotoxicity Assay to monitor cytotoxicity in real time of continues cell culture during 40 hours of the compound treatment was used to screen Tox21 10K library compounds in HepG2 cells. CellTox Green Cytotoxicity Assay is a nonlytic, homogeneous, biofluorescent method to measure cytotoxicity in cell culture after experimental manipulation. The assay system uses a proprietary asymmetric cyanine dye that is excluded from viable cells but preferentially stains the dead cell's DNA. […] Viable cells produce no appreciable increases in fluorescence. Therefore, the fluorescence signal produced by the binding interaction with dead cell DNA is proportional to cytotoxicity.
The mixture of HepG2 cell suspension and reagents were dispensed at 600cells/6 ul/well in 1536-well tissue culture treated black solid bottom plates using a Multidrop dispenser. After the assay plates were incubated at a 37 C/5% CO2 incubator for 5 hours, 23 nL of compounds dissolved in DMSO, positive and negative controls was transferred to the assay plate by a pintool work station. The plates were incubated at 37 C for 40 hours. The fluorescence intensity were measured at 0h, 8h, 16h, 24h, 32h and 40h time points using ViewLux plate reader during compound treatment.
Potency is the fitted concentration of half-maximal effect.

Structure (SMILES)	Potency
CC(C)=CCO	inactive
Cc1ccc(N)c([N+](=O)[O-])c1	inactive
CC1(C)C(C=C(Cl)Cl)C1C(=O)OCc1cccc(Oc2ccccc2)c1 (stereo not given)	inactive
Cc1ccc(C(C)(C)C)c(O)c1	inactive and 43.6 µM (active)
Cc1ccc(S(=O)(=O)O)cc1C	inactive
CCCCCCCC/C=C\CCCCCCCC(=O)O	inactive
Oc1ccc(C(c2ccc(O)cc2)C(Cl)(Cl)Cl)cc1	inactive
NC[C@H](O)c1ccc(O)c(O)c1	inactive
Cc1ccc([N+](=O)[O-])c(C)c1	inactive
CN(C)CCCN1c2ccccc2Sc2ccc(Cl)cc21	inactive
OC[C@@H](O)[C@@H](O[C@@H]1O[C@H](CO)[C@H](O)[C@H](O)[C@H]1O)[C@H](O)[C@@H](O)CO	inactive
COC(=O)CC(=O)OC	inactive
O=C(O)CCCC(=O)O	inactive
Cc1cccc(Nc2ccccc2C(=O)O)c1C	inactive
Nc1ccc(N)c(Cl)c1	inactive and 38.9 µM (active)
[O-]/[N+](=N\O)c1ccccc1	inactive
CN1CCOCC1	inactive
[Na+]	inactive
O=C1CCc2ccccc2O1	inactive
Nc1ccc2c(O)cc(S(=O)(=O)O)cc2c1	inactive

Structure (SMILES)	Potency
COC(=O)c1ccc(C)cc1	inactive
CC(=O)Oc1ccc(C(c2ccc(OC(C)=O)cc2)c2ccccn2)cc1	inactive
C=CN1CCCC1=O	inactive
CCC/C=C/C=O	inactive
O=C(CCCN1CCC(O)(c2ccc(Cl)cc2)CC1)c1ccc(F)cc1	49 µM (active) and inactive
CCC(=O)O[C@H]1[C@H](O[C@@H]2[C@@H](C)[C@H](O[C@H]3C[C@@](C)(OC)[C@@H](O)[C@H](C)O3)[C@@H](C)C(=O)O[C@H](CC)[C@@](C)(O)[C@H](O)[C@@H](C)C(=O)[C@H](C)C[C@@]2(C)O)O[C@H](C)C[C@@H]1N(C)C	inactive
Clc1ccc(Sc2cc(Cl)c(Cl)cc2Cl)cc1	inactive
Cc1ccc(C(C)(C)C)cc1	inactive
Nc1ccc2c(c1)C(=O)c1ccccc1C2=O	inactive
C=CCCCCCCCCCC	inactive
COc1cc([C@H]2Oc3cc([C@H]4Oc5cc(O)cc(O)c5C(=O)[C@@H]4O)ccc3O[C@@H]2CO)ccc1O	inactive and 23.9 µM (active)
CNC[C@H](O)c1ccc(O)c(O)c1	inactive
CC(=O)Oc1c(C)c(C)c2c(c1C)CC[C@@](C)(CCC[C@H](C)CCC[C@H](C)CCCC(C)C)O2	inactive
Cc1ccc(/C(=C\CN2CCCC2)c2ccccn2)cc1	inactive
COc1ccc(-c2coc3cc(O)cc(O)c3c2=O)cc1	inactive
C=C[C@H]1CN2CC[C@H]1C[C@@H]2[C@@H](O)c1ccnc2ccc(OC)cc12	inactive
CN(C)/N=N/c1nc[nH]c1C(N)=O	inactive
CCCCCC1C(=O)CCC1CC(=O)OC (stereo not given)	inactive
CCC(Cc1c(I)cc(I)c(N)c1I)C(=O)O (stereo not given)	inactive
C=CCOC(=O)C(=C)C	inactive
